GIRK2 act: Activators of human GIRK2-containing channels. HEK293 GIRK2/NPY4 cells, thallium flux fluorescence. activation (% efficacy), % for hits at 37.5 µM. 34,000 tested, under 10 active;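 active means primary screen hit, no activity in plain HEK293 cells, and in GIRK2-only cells above 5% efficacy rising with concentration; inactive means the rest, including fluorescent compounds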;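 further: efficacy is normalized control-subtracted fluorescence 15 s after thallium addition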
Target sequence (P48051 whole entry, looked up): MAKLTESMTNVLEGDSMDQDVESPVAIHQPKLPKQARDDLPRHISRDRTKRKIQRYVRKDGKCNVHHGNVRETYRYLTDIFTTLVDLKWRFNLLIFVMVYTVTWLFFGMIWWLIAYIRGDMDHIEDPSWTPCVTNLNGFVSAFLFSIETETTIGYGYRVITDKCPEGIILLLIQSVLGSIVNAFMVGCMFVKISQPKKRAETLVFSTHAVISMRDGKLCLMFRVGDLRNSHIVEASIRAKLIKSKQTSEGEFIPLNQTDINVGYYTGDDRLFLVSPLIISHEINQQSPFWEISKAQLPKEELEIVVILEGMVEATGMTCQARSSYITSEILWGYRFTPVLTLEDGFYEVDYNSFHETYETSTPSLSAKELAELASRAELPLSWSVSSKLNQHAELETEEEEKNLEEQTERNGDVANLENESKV
AMPAR-TARP mod: modulates AMPAR-stargazin complexes; calls only at 30 µM; HEK293 GluA2+stargazin, membrane potential dye (FDSS), glutamate EC50; hits were called plate by plate, in both directions; hit rate 3.5% among 40,000; AID 1259245; O88602+P19491;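 active means any of four per-well response measures lying three or more SD from its plate-wide compound average, in either direction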
The depositor's hits bear a star; i = inactive; · = no result shown; + = active, no number. This excerpt belongs to a sample that is enriched for hits.

SMILES	GIRK2 act	AMPAR-TARP mod
CCN1CCN(S(=O)(=O)c2ccccc2[N+](=O)[O-])CC1	·	i
CSc1ccccc1NC(=O)Cc1csc(NC(=O)c2ccc(=O)[nH]c2)n1	i	i
N#Cc1ccccc1Cn1cc(-c2nc(-c3cnccn3)no2)ccc1=O	i	+
CCOC(=O)N1CCN(C(=O)CSc2ccnc3c2c(=O)n(C)c(=O)n3C)CC1	·	+
CSc1ccccc1C(=O)N(C(=O)N1CCCCC1)c1ccc(Cl)cc1	·	i
CC(=O)CC1(O)C(=O)N(CCCOc2ccccc2C)c2ccccc21 (centres undefined)	i	i
O=C(c1cccs1)N1CCC(c2nnc(-c3ccc(F)cc3)o2)CC1	i	i
Cc1cc(C(=O)N(CCN2CCOCC2)c2nc3ccc(F)cc3s2)on1	i	·
COc1ccc(NC(=O)Cn2c(C)cc(C)c(-c3nc(-c4ccc(Cl)cc4)no3)c2=O)cc1	·	i
Cc1cc(C)c(N2CCN(C(=O)c3cc4cc(Br)ccc4oc3=O)CC2)c(C)c1	i	+
Cc1cc(C)nc(SCc2c(C(=O)NC3CCCC3)nnn2-c2ccccc2)n1	i	i
Cc1c(Cl)cccc1S(=O)(=O)NCC1CCN(C(=O)Oc2ccccc2)CC1	i	i
CNC(=O)Cc1ccc(NC(=O)Cc2ccc(OC)c(OC)c2)cc1	i	i
COc1ccc(Cl)cc1NC(=O)Cn1cc(OC)c(=O)cc1CSc1ccc(C)cc1	i	i
COc1ccc(-c2nnc3ccc(OCCNC(=O)C4CC4)nn23)cc1	i	+
COc1cccc(S(=O)(=O)NCC(O)(c2ccccc2)C2CC2)c1 (centres undefined)	i	i
CCCS(=O)(=O)N1CCCc2cc(NS(=O)(=O)c3cc(C)ccc3OCC)ccc21	·	i
Cn1c(O)c(N=Nc2nc3c(c(=O)n(C)c(=O)n3C)n2Cc2ccccc2)c(=O)n(C)c1=O	·	+
COc1ccc(Cn2c(C)nc3c(c(=O)c4ccccc4n3C)c2=O)cc1	·	+
Cc1ccc(C(=O)N2CCN(c3nc(C)cc(N4CCCCC4)n3)CC2)cc1	·	i
O=C(NCC(O)(c1cccs1)C1CC1)NC1CCCCC1 (centres undefined)	i	+
O=C(CCCS(=O)(=O)c1ccc(Cl)cc1)Nc1nc(-c2ccncc2)cs1	·	i
CCOc1cccc2sc(N(CCN3CCOCC3)C(=O)c3nc4ccccc4s3)nc12	i	i
COc1ccc(-c2nnc(NC(=O)c3cc(C)nn3C)o2)cc1OC	i	+
O=C(Nc1ccc2c(c1)N(C(=O)C1CCCO1)CC2)c1ccc(C(F)(F)F)cc1 (centres undefined)	i	+
SMILES	GIRK2 act	AMPAR-TARP mod
COc1ccc(-n2nnc3c(N4CCN(C(=O)c5ccccc5Cl)CC4)ncnc32)cc1	·	i
COc1ccc(OC)c2sc(NC(=O)c3ccnn3C)nc12	·	+
COc1ccc(NC(=O)c2ccc(COc3ccccc3C)o2)cc1	·	i
Cc1cc(N(C)C)nc(NCCNC(=O)c2ccc(Br)o2)n1	i	·
CCOC(=O)c1c(NC(=O)c2ccn(C)n2)sc2c1CCN(C(C)=O)C2	i	+
CC1=C(C(=O)Nc2cc(C(F)(F)F)ccc2Cl)C(c2ccc(C)cc2)C2=C(CCCC2=O)N1 (centres undefined)	·	+
CN(c1ccc(F)cc1)S(=O)(=O)c1ccsc1-c1nc(-c2ccc(F)cc2)no1	i	i
COC(=O)c1sccc1S(=O)(=O)N(CC(=O)Nc1cc(C)ccc1C)c1ccc(Cl)cc1	i	i
Cc1ccc(CNC(=O)CSc2nc(=O)n(N3CCN(C)CC3)c3c2CCC3)cc1	i	i
CS(=O)(=O)c1ccc(CC(=O)N2CCN(c3nc4c(Cl)cccc4s3)CC2)cc1	·	i
Cc1cc(NC(=O)CCCS(=O)(=O)c2ccc(Cl)cc2)n(C(C)C)n1	i	i
Cc1c(Cl)ccc2sc(N(CCCN(C)C)C(=O)c3ccn(C)n3)nc12	i	i
O=C(Nc1ccc(-c2ccc(N3CCOCC3)nn2)cc1)Nc1ccccc1F	i	i
CC(=O)N1CCc2c(sc(NC(=O)c3cc(C)no3)c2C#N)C1	i	i
CCOC(=O)c1sc(NC(=O)c2ccncc2)c(C(=O)OCC)c1C	·	+
CCNC(=O)CSc1nc(-c2ccccc2)c(NC(=O)C(C)(C)Oc2ccc(Cl)cc2)s1	i	+

Compound activity from PubChem BioAssay.
